# An excerpt weighted towards active compounds, which were near 19% of everything screened.
# HT1080 IDH1KD tx – HT-1080 IDH1 knockdown cell toxicity (counter line); HT-1080 IDH1 knockdown viability, ATP luminescence, 48 h; Potency, µM (titrated, usually from 46.1 µM), most hits filed as cytotoxic; actives 2% (n = 360,000); AID 686971
#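 In this qHTS, HT-1080 cells depleted of IDH1 are exposed for 48 h at 37 °C to compound titrations. Toxicity is scored from CellTiter-Glo luminescence, with DMSO as full viability and medium alone as none.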
# IL-1B inflam inh – blocks inflammasome-driven IL-1 beta release; AID 743279; activity change, % at 57.5 µM; THP-1 LPS/ATP IL-1B secretion, AlphaLISA, 16 h; hits give low values; actives 4.7% (n = 360,000); in the data active = activity change below about -50%; inconclusive = mostly about -30% to -49%
#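 THP-1 cells pretreated 1 hr with compounds (up to 57.5 uM final), then stimulated with LPS (250 ng/mL final) plus ATP (1.25 mM final); secreted IL-1B measured by AlphaLISA after 16 hr, decreased signal indicating inhibition.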
# TDP1 cell CPT – growth inhibition of DT40 Tdp1-/-;hTDP1 cells with camptothecin (screen for TDP1 inhibitors). chicken DT40 Tdp1-/-;hTDP1 cells + 20 nM CPT, ATP luminescence, 48 h. Potency, µM (doses to about 46.2 µM), actives largely listed as inhibitors. actives 12% (n = 420,000). AID 686979; note: nearly all actives have a fitted effect of over 55% in size
#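 Chicken DT40 Tdp1-/- cells complemented with human TDP1, 400 cells/well, exposed to compounds plus 20 nM camptothecin for at least 48 h at 37 C; viability read as ATP content by CellTiter-Glo luminescence.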
# TDP1 cell noCPT – qHTS for Inhibitors of human tyrosyl-DNA phosphodiesterase 1 (TDP1): qHTS in cells in absence of CPT; actives 15% (n = 420,000); Potency, µM (top dose mostly 46.2 µM), hits mostly inhibitors; DT40 Tdp1-/- hTDP1 cells, no CPT, ATP luminescence, 48 h; note: nearly all actives have a fitted effect of over 55% in size
#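 Seeded 400 DT40-hTDP1 cells/well (vehicle DMSO, no 20 nM CPT); pinned compounds; ≥48 hr at 37 °C; CellTiter-Glo luminescence as viability measure.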
# ELG1 DNA repair – blocks ELG1-dependent DNA repair in HEK293T cells | AID 504467 | actives 2.3% (n = 330,000) | HEK293T ELG1-luciferase reporter, luminescence, 16 h; DNA damage induced by 5-fluorouridine | Potency, µM (top dose mostly 46.1 µM), usual class: inhibitors; note: nearly all actives have a fitted effect of over 55% in size
#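 DMSO vehicle served as the neutral condition. Each well held 2,000 cells given 5-fluorouridine plus compound; after 16 hr at 37 °C/5% CO2, ONE-Glo was added and luciferase measured 30 min later.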
# HT1080NT lethal – kills 2HG-producing HT-1080-NT fibrosarcoma cells; HT-1080-NT fibrosarcoma viability, CellTiter-Glo ATP luminescence, 48 h; AID 686970; Potency, µM (series often up to 46.1 µM), usual class: cytotoxic; actives 1.6% (n = 360,000);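 note: NT is the 2HG producing partner of a matched IDH1 knockdown line; nearly all actives have a fitted effect of over 55% in size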
#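 Read-out is CellTiter-Glo luminescence after 10 minutes at room temperature, following 48 hours' compound treatment of HT-1080-NT cells (750 cells/well, RPMI, 5% FBS, 37 degrees C).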
# Numbers stand for hits; i = inactive; ? = inconclusive; nt = no result shown. Unless noted, calls come from the whole dose curve; as a rule, active = well fitted curve in the direction sought with a large enough effect; inconclusive = small, poorly fitted or top-dose-only effect, or another doubt; inactive = no such curve, though single readings can be large; an effect the other way counts as inactive or inconclusive.
SMILES,HT1080 IDH1KD tx,IL-1B inflam inh,TDP1 cell CPT,TDP1 cell noCPT,ELG1 DNA repair,HT1080NT lethal
CCC1CN2CCc3cc(OC)c(OC)cc3C2CC1CC1c2cc(OC)c(OC)cc2CCN1C(=O)C(Cc1c[nH]c2ccccc12)NC(=O)OC(C)(C)C (stereo not given),i,i,6.51µM,5.8µM,nt,i
CCC(CC)C(=O)Nc1ccc2nc(SCC(=O)N3CCCC3)sc2c1,nt,nt,?,21µM,nt,nt
CC1=Nc2ccccc2N=C(NC(=O)CSC(=S)N2CCN(C)CC2)C1c1ccccc1 (stereo not given),i,i,?,16µM,i,i
CCOC(=O)C1=C(C)N=c2s/c(=C\c3cc(OC)c(OC)c(OC)c3)c(=O)n2C1/C=C/c1ccccc1 (stereo not given),i,i,i,?,i,i
Cc1nn2c(=O)cc(COC(=O)c3cccc(NC(=O)c4ccc(F)cc4)c3)nc2s1,nt,nt,12µM,10µM,nt,nt
O=C(O)CCNS(=O)(=O)c1ccc2c(c1)OCCCO2,i,i,i,i,i,i
Cc1cnc(CNc2ccnc(-c3cccc(NS(C)(=O)=O)c3)n2)cn1,nt,nt,i,i,nt,nt
COc1ccc(Cl)cc1NC(=O)C(C)N1CCN(c2ccccn2)CC1 (stereo not given),i,i,?,18µM,?,i
Cc1cccc(CN2CCc3c(OCC(=O)N4CCCc5ccccc54)cccc3C2=O)c1,?,?,4.6µM,5.8µM,?,?
Nc1nc(/C=C/c2cccnc2)nc(-c2ccccc2O)n1,i,-60,2.9µM,9.2µM,i,i
Cc1cc(C)n2nc(C(=O)N/N=C/c3c4ccccc4cc4ccccc34)nc2n1,?,i,23µM,21µM,?,?
Cc1cccc(NC(=S)N2CCCCC2)c1,i,i,?,?,i,i
CCn1c(=O)c2sccc2n2c(CCC(=O)Nc3ccc(OC)c(Cl)c3)nnc12,nt,nt,i,i,nt,nt
O=C(c1ccccc1)c1ccc(OCC(O)CN2CCN(Cc3ccccc3)CC2)cc1 (stereo not given),i,?,20.6µM,23.1µM,i,i
CC(C(=O)Nc1ccc(C#N)cc1)N(C)CC(=O)Nc1cccc(F)c1 (stereo not given),i,i,i,i,i,i
Cc1cccc(-n2c(CNC(=O)c3cccc(F)c3)nnc2SCC(=O)Nc2ccccc2F)c1,nt,nt,i,?,nt,nt
O=C(NCc1ccc(Cl)cc1)C(=O)NCC(c1cccs1)S(=O)(=O)c1cccs1 (stereo not given),nt,nt,i,?,nt,nt
CC(c1ccco1)N(C(=O)COc1ccc(Cl)cc1)c1ccccn1 (stereo not given),i,i,?,?,?,i
O=C(Nc1ccc(Nc2ccccc2)cc1)c1cc([N+](=O)[O-])ccc1Cl,18µM,-67,?,16µM,?,?
CC(C)c1ccc(N(CC(=O)NCCCN2CCOCC2)S(=O)(=O)c2ccccc2)cc1,i,i,18µM,26µM,?,i
CN(C)c1ccc(C(c2ccc(N(C)C)cc2)C(O)c2ccccc2)cc1 (stereo not given),i,-55,?,?,nt,i
Cc1c(Cc2ccccc2)sc(/N=C/c2c(O)ccc3ccccc23)c1C(N)=O,?,i,23µM,?,?,?
Cc1ccc(NC(=O)CSc2nnc(COc3ccc(Cl)cc3)o2)cc1,nt,nt,i,i,nt,nt
COc1ccc(/C=C/C(=O)c2ccc(C(=O)/C=C/c3ccc(OC)c(OC)c3)cc2)cc1OC,i,i,7.3µM,5.8µM,?,i
CN(c1ccc(C(=O)Nc2ccc(Cl)cn2)cc1)S(=O)(=O)c1ccccc1,i,i,?,20.6µM,?,?
SMILES,HT1080 IDH1KD tx,IL-1B inflam inh,TDP1 cell CPT,TDP1 cell noCPT,ELG1 DNA repair,HT1080NT lethal
COc1ccc(-c2csc(C(O)c3ccccc3)n2)cn1 (stereo not given),i,i,i,?,nt,i
CC(O)CNc1nc2c(c(=O)n(Cc3ccc(Cl)c(Cl)c3)c(=O)n2C)n1C (stereo not given),i,?,?,?,?,i
CCOc1ccc(S(=O)(=O)N2CCCC(C(=O)N3CCOCC3)C2)cc1 (stereo not given),i,i,i,i,i,i
COc1ccc(NC(=O)c2ccc(CNc3c(N4CCCC4)c(=O)c3=O)cc2)cc1Cl,i,?,i,i,i,i
CCOC(=O)CC1CCCCN1Cc1cn[nH]c1-c1ccc(F)cc1F (stereo not given),i,i,i,i,i,i
C[C@@H]1CCCCO[C@@H](CN(C)CC2CCCCC2)[C@@H](C)CN([C@H](C)CO)C(=O)c2cc(NS(=O)(=O)c3ccc(Cl)cc3)ccc2O1,?,?,16µM,13µM,nt,16µM
CCOCCCn1c(SCC(=O)NC(C)C)nc2ccccc2c1=O,i,i,i,i,i,i
CCc1nc2ccc(C(=O)NCCCN3CCCC3=O)cn2c1N(C)C(=O)COc1ccccc1,i,i,i,i,nt,i
COc1cc(OC)c(NS(=O)(=O)c2ccc3c(c2)NC(=O)CO3)cc1Cl,i,i,18µM,?,i,i
CCOc1ccccc1NC(=O)CSc1nncc2ccccc12,i,-84,i,i,i,i
Cc1ccccc1C(=O)c1cccn1CC(=O)NCc1cccc(Cl)c1,i,i,i,i,?,i
Cc1ccc(N(C)C(=O)c2ccc3c(Cl)c4c(nc3c2)CCC4)cc1C,?,-65,?,?,i,i
CCOC(=O)Cc1csc(NC(=O)COc2ccc(N(C)S(=O)(=O)c3cccs3)cc2)n1,i,i,?,29µM,18µM,i
CCOc1ncccc1C(=O)OCC(=O)NCCc1ccc(S(N)(=O)=O)cc1,i,i,i,i,i,i
CCNC(=O)C1(C)CCN(C(=O)c2ccc(OC)cc2OC)C1 (stereo not given),i,i,i,i,nt,i
O=C(c1ccc(-c2ccc([N+](=O)[O-])cc2)o1)N1CCCCC1,i,i,?,i,?,i
Cc1cc(C(=O)OCC(=O)N2CCc3ccccc32)ccc1[N+](=O)[O-],i,i,i,i,?,i
CC(C)CCn1c(SCc2ccc(Cl)cc2)nc2c1c(=O)[nH]c(=O)n2C,i,i,16.4µM,18.4µM,i,i
O=C(Cc1cccc2ccccc12)Nc1ccc(N2CCOCC2)cc1,i,i,i,i,i,i
COc1cc2c(cc1OC)C(Cc1ccccc1[N+](=O)[O-])=NCC2,i,i,?,23µM,nt,i
COc1cc2c(cc1NC(=O)COC(=O)C(CCSC)NC(=O)c1ccccc1Cl)oc1ccccc12 (stereo not given),i,i,?,?,?,i
Cc1ccc2c(c1)N(Cc1ccccc1)C(=O)C(C)S2 (stereo not given),?,i,i,i,nt,i
CCn1ccnc1CN(C)C(=O)CCc1nnc(CCC2CCCCC2)o1,i,i,i,?,?,i
NNC(=O)CN1CCCc2ccccc21,i,i,i,i,?,i
Nc1ccccc1Nc1cc(-c2ccccc2)nn1-c1cccc(Cl)c1,?,-52,i,?,?,?
C[C@@H]1[C@H]2CCCC[C@H]2CN(C(=O)OC(C)(C)C)[C@@H]1CC(=O)c1ccccc1,i,i,?,16.4µM,i,i

# Assay outcomes from PubChem.
